Test results from PubChem BioAssay AID1159580 (chemical genetic matrix, 2015).
The whole screen tested about 5,500 compounds, of which about 2,000 (36%) were called active. Inconclusive results (about 18%) are left out. No stated cut-off is given here; in the data, active means normalized growth mostly below about 0.91 (no sharp cut-off); inconclusive means no clear call, values can overlap the other calls; inactive means mostly above about 0.92. The list shows a part of the results.

Experiment: chemical genetic growth profiling, strain panel (AID 1159580);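 further: tested at 20 µM; growth read once vehicle control cultures reached saturation at 30 °C; 1 = growth at the plate median or of vehicle wells; lower values mean less growth of the strain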
Details: S. cerevisiae deletion strains, growth OD

Measured: normalized growth

C/C(=N/NC(N)=S)c1ccc(Oc2c(Cl)cncc2Cl)cc1
inactive: locus YAR019C, strain CDC15, active compounds read low 0.997 | locus YBL105C, strain PKC1, active compounds read low 0.993 | locus YBR135W, strain CKS1, active compounds read low 0.983 | locus YBR136W, strain MEC1, active compounds read low 0.986 | locus YBR160W, strain CDC28, active compounds read low 0.989 | locus YDL017W, strain CDC7, active compounds read low 0.987 | locus YDL028C, strain MPS1, active compounds read low 0.992 | locus YDL101C, strain DUN1, active compounds read low 0.988 | locus YDL108W, strain KIN28, active compounds read low 0.987 | locus YDL132W, strain cdc53, active compounds read low 0.994 | locus YDL214C, strain PRR2, active compounds read low 1.01 | locus YDR052C, strain DBF4, active compounds read low 0.989 | locus YDR054C, strain cdc34, active compounds read low 0.978 | locus YDR226W, strain ADK1, active compounds read low 0.988 | locus YDR477W, strain SNF1, active compounds read low 0.999 | locus YER123W, strain YCK3, active compounds read low 0.989 | locus YER133W, strain GLC7, active compounds read low 0.969 | locus YFL009W, strain cdc4, active compounds read low 0.983 | locus YFL029C, strain CAK1, active compounds read low 1 | locus YFR003C, strain YPI1, active compounds read low 0.991 | locus YFR019W, strain FAB1, active compounds read low 0.99 | locus YFR028C, strain CDC14, active compounds read low 0.993 | locus YGR040W, strain KSS1, active compounds read low 0.989 | locus YGR052W, strain FMP48, active compounds read low 1.06 | locus YGR092W, strain DBF2, active compounds read low 0.97 | locus YHR030C, strain SLT2, active compounds read low 1.05 | locus YHR079C, strain IRE1, active compounds read low 0.932 | locus YHR082C, strain KSP1, active compounds read low 1.24 | locus YHR205W, strain SCH9, active compounds read low 1.07 | locus YIL147C, strain SLN1, active compounds read low 0.984 | locus YJL095W, strain BCK1, active compounds read low 0.944 | locus YJL128C, strain PBS2, active compounds read low 1.02 | locus YJL157C, strain FAR1, active compounds read low 0.993 | locus YJR016C, strain ILV3, active compounds read low 0.995 | locus YJR066W, strain TOR1 (second series), active compounds read low 0.953 | locus YJR066W, strain TOR1, active compounds read low 1.2 | locus YKL048C, strain ELM1, active compounds read low 1.03 | locus YKL067W, strain YNK1, active compounds read low 1.02 | locus YKL101W, strain HSL1, active compounds read low 1.03 | locus YKL193C, strain SDS22, active compounds read low 0.991 | locus YKL203C, strain TOR2, active compounds read low 1.06 | locus YLR113W, strain HOG1, active compounds read low 1.01 | locus YLR133W, strain CKI1, active compounds read low 1.01 | locus YLR403W, strain SFP1, active compounds read low 0.97 | locus YML070W, strain DAK1, active compounds read low 1.01 | locus YMR001C, strain CDC5, active compounds read low 0.989 | locus YMR205C, strain PFK2 (second series), active compounds read low 1.03 | locus YMR277W, strain FCP1, active compounds read low 0.997 | locus YNL006W, strain LST8, active compounds read low 0.993 | locus YNL020C, strain ARK1, active compounds read low 1.01 | locus YNL161W, strain CBK1, active compounds read low 1 | locus YNL183C, strain NPR1, active compounds read low 0.996 | locus YNL207W, strain RIO2, active compounds read low 0.995 | locus YNL222W, strain SSU72, active compounds read low 0.998 | locus YNL307C, strain MCK1 (second series), active compounds read low 1 | locus YOL078W, strain AVO1, active compounds read low 0.998 | locus YOL136C, strain PFK27, active compounds read low 1.02 | locus YOR061W, strain CKA2, active compounds read low 0.994 | locus YOR119C, strain RIO1, active compounds read low 1.02 | locus YOR231W, strain MKK1, active compounds read low 0.973 | locus YOR329C, strain SCD5, active compounds read low 0.991 | locus YPL031C, strain PHO85, active compounds read low 0.983 | locus YPL153C, strain RAD53, active compounds read low 0.953 | locus YPL204W, strain HRR25, active compounds read low 0.972 | locus YPL209C, strain IPL1, active compounds read low 0.998 | locus YPL256C, strain CLN2, active compounds read low 0.99 | locus YPR025C, strain CCL1, active compounds read low 0.988 | locus YPR106W, strain ISR1, active compounds read low 1 | locus YPR111W, strain DBF20, active compounds read low 1.02 | strain NNK1, active compounds read low 1.03 | strain TSCII, active compounds read low 0.994
